Results as given in PubChem BioAssay (EPA / NIEHS).
Several values for one entry are separate records, joined by “and”; a condition that tells them apart may be missing. Equal values may be shown once. Activity calls are given as the source filed them. The calls were made as follows: active = hit-call score of the fitted dose curve at least 0.9, where 1 is the maximum; inactive = score below 0.9.

How the values were obtained:
[1] = read-out: Macrophage colony-stimulating factor (MCSF), CSF1 (gene 1435); assay: BSK_hDFCGF_MCSF: BioMAP Diversity Plus: hDFCGF Assay for Macrophage colony-stimulating factor (MCSF) Biomarker Activity (AID 2283060); conditions: primary human foreskin fibroblasts; actives raise or lower the signal
Summary of the method: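 Human foreskin fibroblast primary cultures; M-CSF measured by ELISA 24 hours after chemical dosing. Bidirectional fitting relative to DMSO, with overt cytotoxicity tracked by parallel SRB total-protein staining (0.1% SRB, 10% TCA fixation, 560 nm).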

[2] = BSK_hDFCGF_SRB: Viability Assessment in the BioMAP Diversity Plus: hDFCGF Assay (AID 2283061); conditions: primary human foreskin fibroblasts;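 also: cells exposed to compound for 24 h before the read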
Summary of the method: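 Human foreskin fibroblasts in 96-well plates were treated 24 h. Total protein was measured by 0.1% SRB staining after 10% TCA fixation, read at 560 nm. Data were fitted bidirectionally against DMSO.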

[3] = read-out: TIMP metallopeptidase inhibitor 1 (TIMP1), TIMP1 (gene 7076); assay: BSK_hDFCGF_TIMP1: BioMAP Diversity Plus: hDFCGF Assay for TIMP metallopeptidase inhibitor 1 (TIMP1) Biomarker Activity (AID 2283062); conditions: primary human foreskin fibroblasts; actives raise or lower the signal
Summary of the method: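 Human foreskin fibroblast primary cultures dosed for 24 h; secreted/surface TIMP-1 quantified by ELISA. Bidirectional curve fitting against DMSO baseline; cytotoxicity tracked in parallel cultures by SRB total-protein staining.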

[4] = read-out: Monokine induced gamma interferon (MIG), CXCL9 (gene 4283); assay: BSK_hDFCGF_MIG: BioMAP Diversity Plus: hDFCGF Assay for Monokine induced gamma interferon (MIG) Biomarker Activity (AID 2283063); conditions: primary human foreskin fibroblasts; actives raise or lower the signal
Summary of the method: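 MIG/CXCL9 measured by ELISA 24 h after dosing primary human skin fibroblasts. Activity fitted in both directions against DMSO controls. Cytotoxicity was checked in parallel cultures by SRB staining read at 560 nm.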

[5] = read-out: Matrix Metallopeptidase 1 (MMP1), MMP1 (gene 4312); assay: BSK_hDFCGF_MMP1: BioMAP Diversity Plus: hDFCGF Assay for Matrix Metallopeptidase 1 (MMP1) Biomarker Activity (AID 2283064); conditions: primary human foreskin fibroblasts; actives raise or lower the signal
Summary of the method: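 Human foreskin fibroblasts exposed to chemical for 24 h; MMP1 detected by ELISA, with DMSO as baseline for bidirectional fitting.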

[6] = read-out: Plasminogen activator inhibitor-1 (PAI1), SERPINE1 (gene 5054); assay: BSK_hDFCGF_PAI1: BioMAP Diversity Plus: hDFCGF Assay for Plasminogen activator inhibitor-1 (PAI1) Biomarker Activity (AID 2283066); conditions: primary human foreskin fibroblasts; actives raise or lower the signal
Summary of the method: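 Human skin fibroblast cultures receive chemical for 24 h before PAI-1 is measured by ELISA; signal changes are fitted bidirectionally against DMSO-treated wells.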

[7] = read-out: Intercellular Adhesion Molecule 1 (ICAM1), ICAM1 (gene 3383); assay: BSK_KF3CT_ICAM1: BioMAP Diversity Plus: KF3CT Assay for Intercellular Adhesion Molecule 1 (ICAM1) Biomarker Activity (AID 2283067); conditions: primary human keratinocytes with fibroblasts; actives raise or lower the signal
Summary of the method: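 Human keratinocyte–foreskin fibroblast co-culture was treated for 24 h. Cell-surface ICAM-1 was quantified by ELISA, fitted bidirectionally relative to DMSO. Cytotoxicity was checked in parallel cultures by SRB total-protein staining.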

[8] = read-out: Interferon-gamma inducible Protein 10 (IP10), CXCL10 (gene 3627); assay: BSK_KF3CT_IP10: BioMAP Diversity Plus: KF3CT Assay for Interferon-gamma inducible Protein 10 (IP10) Biomarker Activity (AID 2283068); conditions: primary human keratinocytes with fibroblasts; actives raise or lower the signal
Summary of the method: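 KF3CT co-culture (keratinocytes + foreskin fibroblasts), 24 h compound, IP-10 by ELISA; bidirectional fit vs DMSO baseline.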

[9] = BSK_KF3CT_SRB: Viability Assessment in the BioMAP Diversity Plus: KF3CT Assay (AID 2283069); conditions: primary human keratinocytes with fibroblasts;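 also: read 24 h after compound addition; fitted for both signal gain and loss against DMSO baseline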
Summary of the method: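 Overt cytotoxicity is assessed as total protein by sulforhodamine B staining in parallel human skin co-cultures at 24 h after dosing. DMSO serves as negative control and baseline.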

[10] = read-out: Vascular cell adhesion molecule 1 (VCAM1), VCAM1 (gene 7412); assay: BSK_hDFCGF_VCAM1: BioMAP Diversity Plus: hDFCGF Assay for Vascular cell adhesion molecule 1 (VCAM1) Biomarker Activity (AID 2283065); conditions: primary human foreskin fibroblasts; actives raise or lower the signal
Summary of the method: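 Human foreskin fibroblast primary cells dosed with chemical, VCAM-1 measured by ELISA at 24 h. Bidirectional curve fitting relative to DMSO as negative control/baseline.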

Measured: AC50

CCOP(=S)(OCC)SCS(=O)(=O)CC
not listed: [10]
inactive: all other assays above

CCOS(=O)(=O)OCC
not listed: [7]
inactive: all other assays above

ClC1=C(Cl)C2(Cl)C3C(Cl)C(Cl)CC3C1(Cl)C2(Cl)Cl (centres undefined)
active: [1] 5.82 µM | [2] 7.71 µM | [3] 8.69 µM | [4] 9.26 µM | [5] 10.1 µM | [6] 10.3 µM | [7] 31.9 µM | [8] 16.1 µM | [9] 28.2 µM

CSC(C)(C)C=NO
not listed: [7]
inactive: all other assays above

CCOP(=S)(NC(C)C)Oc1ccccc1C(=O)OC(C)C (centres undefined)
active: [6] 0.257 µM
not listed: [7]
inactive: all other assays above

CCOP(=S)(OCC)SCSCC
not listed: [7]
inactive: all other assays above

CCOC(=O)c1ccccc1C(=O)OCC
not listed: [10]
inactive: all other assays above

O=C(O)C(F)(F)OC(F)(F)C(F)(F)OC(F)(F)C(=O)O
not listed: [7]
inactive: all other assays above

CCOc1ccc(C(C)(C)COCc2cccc(Oc3ccccc3)c2)cc1
active: [1] 2.26 µM
not listed: [10]
inactive: all other assays above

Nc1ccc2ccccc2c1
not listed: [10]
inactive: all other assays above

c1cc2c3c(cccc3c1)CC2
not listed: [10]
inactive: all other assays above

Nc1cc2c3c(c1)C(c1ccccc1)=N[C@@H](NC(=O)c1cccnc1)C(=O)N3CC2
active: [6] 0.523 µM
not listed: [7] | [10]
inactive: all other assays above

c1ccc2c(c1)sc1ccccc12
not listed: [10]
inactive: all other assays above

O=S(=O)(F)C(F)(F)C(F)(F)C(F)(F)C(F)(F)C(F)(F)C(F)(F)C(F)(F)C(F)(F)F
not listed: [7] | [10]
inactive: all other assays above

NC(=O)C(F)(F)C(F)(F)F
not listed: [7] | [10]
inactive: all other assays above

O=P(Oc1ccccc1)(Oc1ccccc1)Oc1ccccc1
active: [1] 10.9 µM | [6] 20 µM
not listed: [10]
inactive: all other assays above

O=C(O)C(F)(OC(F)(F)C(F)(F)C(F)(F)F)C(F)(F)F (centres undefined)
not listed: [7] | [10]
inactive: all other assays above

CCNc1nc(Cl)nc(NC(C)(C)C)n1
not listed: [7] | [10]
inactive: all other assays above

CC(C)(C)c1ccc(O)cc1
not listed: [7] | [10]
inactive: all other assays above

CC(Cc1ccc(OCC(=O)O)cc1)NCC(O)c1csc(C(F)(F)F)n1 (centres undefined)
not listed: [10]
inactive: all other assays above

CCCCc1ccccc1
not listed: [7] | [10]
inactive: all other assays above

CC(Cl)(Cl)C(=O)O
not listed: [10]
inactive: all other assays above

C=CC(=O)OCC(CC)(COC(=O)C=C)COC(=O)C=C
active: [1] 2.11 µM | [2] 1.32 µM | [3] 1.11 µM | [4] 1.4 µM | [5] 3.85 µM | [6] 1.08 µM | [8] 3.17 µM | [9] 3.15 µM

O=P1(N(CCCl)CCCl)NCCCO1 (centres undefined)
not listed: [7] | [10]
inactive: all other assays above

OCC1CO1 (centres undefined)
not listed: [10]
inactive: all other assays above

CCCCC(CC)COP(=O)(Oc1ccccc1)Oc1ccccc1 (centres undefined)
inactive: [8]
active: [1] 6.1 µM | [2] 4.47 µM | [3] 5.46 µM | [4] 11 µM | [5] 6.33 µM | [6] 6.48 µM | [9] 20 µM

CCOP(=S)(Oc1ccc([N+](=O)[O-])cc1)c1ccccc1 (centres undefined)
active: [1] 7.24 µM | [6] 3.35 µM
not listed: [7] | [10]
inactive: all other assays above

COP(N)(=S)OC
not listed: [10]
inactive: all other assays above

Cc1cccc(N)c1
not listed: [7] | [10]
inactive: all other assays above

OCC(F)(F)OC(F)(F)C(F)(F)OC(F)(F)C(F)(F)OC(F)(F)F
active: [4] 16 µM and 14.7 µM | [7] 48.3 µM and 46.3 µM | [8] 53.8 µM and 53.2 µM | [9] 48.3 µM and 48.1 µM
not listed: [10]
inactive: all other assays above

N#Cc1cc([N+](=O)[O-])ccc1N
not listed: [7] | [10]
inactive: all other assays above

CCCCN(CCCC)SN(C)C(=O)Oc1cccc2c1OC(C)(C)C2
active: [1] 7.15 µM | [2] 9.64 µM | [3] 12.4 µM | [4] 13.2 µM | [5] 12.4 µM | [6] 8.57 µM
inactive: [8] | [9]

ClC(Cl)=C(c1ccc(Cl)cc1)c1ccccc1Cl
active: [1] 2.86 µM | [2] 3.51 µM | [3] 3.94 µM | [4] 4.45 µM | [5] 3.83 µM | [6] 4.24 µM | [7] 5.72 µM | [8] 3.5 µM | [9] 6.86 µM

ClC(Cl)c1ccccc1
not listed: [10]
inactive: all other assays above

Cc1ccc(N)cc1N
not listed: [7] | [10]
inactive: all other assays above

CCCCN(CCCC)N=O
not listed: [7] | [10]
inactive: all other assays above

CCCCOCCOP(=O)(OCCOCCCC)OCCOCCCC
not listed: [10]
inactive: all other assays above

Nc1ccc(Cl)cc1
not listed: [10]
inactive: all other assays above

CN(C)C(=O)Cl
not listed: [7] | [10]
inactive: all other assays above
